Bioassay records deposited in PubChem BioAssay by National Center for Advancing Translational Sciences (NCATS).
Shown are actives, neighbours in structure and some others; about 2.4% of the full set was active somewhere.
D2 ag-1: activates the human D2 dopamine receptor; P14416; activation, % at 2 µM; actives 0.53% (n = 340,000); AID 485358; HEK293 T-REx D2 cells, calcium flux agonist mode;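 active = activation over 3 SD above normal in the single-dose calcium agonist read, cut at about 30% in these data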; also: 0% is about no effect
Target sequence (P14416 whole entry, looked up): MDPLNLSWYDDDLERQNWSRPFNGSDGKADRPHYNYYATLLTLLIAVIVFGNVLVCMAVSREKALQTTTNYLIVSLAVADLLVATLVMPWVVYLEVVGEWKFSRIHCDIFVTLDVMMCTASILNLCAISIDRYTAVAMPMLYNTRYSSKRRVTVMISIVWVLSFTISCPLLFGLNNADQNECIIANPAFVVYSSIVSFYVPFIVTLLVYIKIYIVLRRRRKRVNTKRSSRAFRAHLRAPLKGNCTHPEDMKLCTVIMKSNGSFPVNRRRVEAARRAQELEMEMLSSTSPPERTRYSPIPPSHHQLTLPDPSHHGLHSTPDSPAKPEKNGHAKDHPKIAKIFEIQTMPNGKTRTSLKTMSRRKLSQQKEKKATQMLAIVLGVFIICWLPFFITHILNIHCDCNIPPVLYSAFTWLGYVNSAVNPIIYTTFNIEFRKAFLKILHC
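Agonism is scored from calcium flux in a force-coupled, inducible HEK293 cell line expressing D2, read kinetically for 180 s after compound addition against dopamine controls.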
D2 PAM-1: human D2 receptor positive allosteric modulation. P14416. DiscoveRx D2 beta-arrestin cells, luminescence, 90 min; 100% = 57 uM dopamine signal. potentiation, % (test concentration not listed). actives 0.23% (n = 360,000); in the data active = potentiation above about 50%
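D2 cells co-treated with compound plus 50 nM dopamine (EC20) for 90 min at 37 deg C to detect potentiation. Beta-arrestin recruitment was read as enzyme-fragment luminescence after 1 h at ambient temperature. Full response was set by 57 uM dopamine.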
D2 ag-2: activates the human D2 dopamine receptor. P14416. DiscoveRx PathHunter D2 beta-arrestin, luminescence, 90 min; 100% = 57 uM dopamine signal. activation, % (test concentration not listed). actives 0.084% (n = 360,000); in the data active = activation above about 40%
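Agonist mode: compounds alone added to overnight-plated D2 PathHunter cells for 90 min at 37 C, with 57 uM final dopamine (EC100) defining full response. Beta-arrestin recruitment detected by chemiluminescent reagent, read after 1 h at ambient temperature.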
D2 PAM-2: positively modulates the human D2 dopamine receptor allosterically; HEK293 T-REx D2, calcium flux, EC20 dopamine potentiation; potentiation, % at 10 µM; actives 0.34% (n = 340,000);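 active = potentiation over 3 SD above the plate norm, cut at about 30% in these data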; also: 0% is about no effect
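Calcium flux readout, no-wash dye, 1 read/s. Inducible HEK293 Trex D2 line, overnight 30 C. Compound alone 180 s (agonist flags), then EC20 dopamine, another 180 s to score potentiation.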
D2 antag: antagonists of human D2 dopamine receptor; HEK293 TREx D2 cells, calcium flux, dopamine EC80; AID 485344; P14416; inhibition, % at 10 µM; actives 2% (n = 340,000); in the data active = inhibition above about 30%; inactive = below that, where a call was filed; also: 0% is about no effect
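Tetracycline-induced HEK293 TREx cells expressing D2 receptor forced-coupled to calcium signalling, loaded with no-wash calcium dye. Compounds added and calcium flux read 180 s, then dopamine added at EC80 and read a further 180 s.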
* = called active by the depositor; ? = inconclusive; . = not tested or not shown.

SMILES | D2 ag-1 | D2 PAM-1 | D2 ag-2 | D2 PAM-2 | D2 antag
O=C(Nc1ccc(N2CCOCC2)cc1)c1csc(COCCO)n1 | . | -1 | -2 | . | .
O=C(NCC1c2ccccc2CCN1C(=O)CN1C(=O)c2ccccc2C1=O)C1CCCCC1 (stereo unspecified) | 0 | -10 | -2 | -5 | 30*
COc1cccc(NC(=O)Cn2c(=O)n(CC(=O)NCCc3ccccc3)c(=O)c3sccc32)c1 | 1 | . | . | 26 | .
CCN(Cc1nc(-c2ccc(OC)c(OC)c2)no1)C(=O)c1ccc2c(c1)OCO2 | 0 | -10 | -3 | 3 | 37*
O=C(CCN1CCOCC1)NNC(=O)c1ccc(Cl)c([N+](=O)[O-])c1 | . | -2 | -3 | . | .
COc1cc2nc(SCC(=O)Nc3cccc(C)c3)n3nc(CCn4c(C)nc5ccccc54)nc3c2cc1OC | -1 | . | . | 10 | .
COc1ccc(OC)c(-n2c(-c3cccc(O)c3)n[nH]c2=S)c1 | 0 | 16 | 0 | 36* | 12
O=C(Nc1ccc2nc3n(c(=O)c2c1)CCCCC3)c1ccccc1[N+](=O)[O-] | -3 | -8 | -1 | -5 | 30*
Cc1oc(-c2ccccc2F)nc1CSCC(=O)NCCc1ccccc1 | . | . | . | 10 | .
O=C(Nc1cccc(Oc2ccccc2)c1)C1Cc2c(-c3ccccc3)ccnc2O1 (stereo unspecified) | . | -5 | -5 | . | .
COCCCNC(=S)NC1CC2CCCC(C1)N2Cc1ccco1 (stereo unspecified) | 0 | -25 | -1 | -16 | -16
O=C(Cc1ccccc1)NCC1COc2ccccc2O1 (stereo unspecified) | . | -17 | -1 | . | .
CCOC(=O)C1(Cc2ccccc2C(F)(F)F)CCN(CCCn2cccn2)CC1 | 0 | -14 | -3 | -22 | 48*
c1ccc(-c2noc(CN3CCc4sccc4C3)n2)cc1 | 0 | 10 | 2 | 3 | 35*
N/C(CN1CCCC1=O)=N\OC(=O)c1ccc(Cl)c(Cl)c1 | 0 | 110* | ? | 4 | -3
CC1CCC(NC(=O)CCCn2sc3ccccc3c2=O)CC1 (stereo unspecified) | -1 | -15 | -4 | -2 | 39*
O=C(Nc1ccc(Cl)cc1C(F)(F)F)C(Sc1nnc(-c2cccs2)o1)c1ccccc1 (stereo unspecified) | 1 | -12 | -3 | -11 | 10
COc1ccccc1N1CCN(Cc2cc3c(cc2Br)OCCO3)CC1 | -1 | -18 | -18 | -27 | 104*
CCCCN(C/C=C/c1ccccc1OC)Cc1ccccc1 | 2 | -34 | 2 | -7 | 22
Cc1cc2c(N=O)c(NO)ccc2[nH]1 | . | 63* | 15 | . | .
COCCNC(=O)CCCn1c(=O)[nH]c2ccsc2c1=O | 0 | . | . | -1 | .
COC(=O)C1=CN(CC2CCCO2)C=C(C(=O)OC)C1c1cccc(O)c1 (stereo unspecified) | 1 | -11 | -4 | 12 | -14
C=CCN1C(=O)CN=C1Nc1cccc(C)c1 | . | 1 | -4 | . | .
CC1(C)CC(=O)C(N=Nc2ccc3ncsc3c2)=C(O)C1 | 0 | 1 | -5 | -7 | 7
Cc1ccc(S(=O)(=O)NCCc2nnc3ccc(SCc4ccc(F)cc4)nn23)cc1 | -1 | . | . | -3 | .
SMILES | D2 ag-1 | D2 PAM-1 | D2 ag-2 | D2 PAM-2 | D2 antag
Cc1ccc(-n2nc(C(=O)N3CCC(C)CC3)c(=O)n(C)c2=O)cc1 | 0 | . | . | 4 | .
COCCCN1C(=O)C(O)=C(C(C)=O)C1c1cccc(F)c1 (stereo unspecified) | 1 | -13 | -4 | -4 | 37*
CCSc1nnc(NC(=O)c2ccc(Br)s2)s1 | 1 | -18 | -2 | 0 | -11
COC(=O)c1ccccc1NC(=O)NC1CCN(Cc2ccccc2)CC1 | 1 | -17 | 3 | -19 | 64*
COc1cc(/C=C2\CC/C(=C\c3cc(OC)c(O)c(OC)c3)C2=O)cc(OC)c1O | 2 | -6 | 4 | 9 | -11
CCn1c(=O)c(C(=O)NNC(=O)c2ccccc2F)c(O)c2ccccc21 | 48* | -5 | 3 | -9 | 21
Cc1ccc(-c2nn(Cc3ccccc3)cc2C(=O)NCC2CCCO2)cc1 (stereo unspecified) | -2 | -12 | -3 | 9 | 4
O=c1cc(CN2CCCCCC2)nc2sccn12 | 0 | -4 | -1 | 22 | -4
CCc1cc2ccc(C)cc2nc1SCC(=O)c1ccc(NC(C)=O)cc1 | 1 | 3 | 2 | -2 | 9
COCCNc1nc(-c2cc3ccccc3o2)cs1 | -1 | -10 | -2 | -14 | 38*
O=C(O)c1ccccc1-c1ccccc1C(=O)Nc1ccccc1 | -1 | 16 | 0 | 3 | 19
COc1ccc(CN2C3CCC2CC(NC(=O)c2cccc(F)c2)C3)cc1 (stereo unspecified) | 0 | -2 | 0 | -26 | 81*
Oc1ccc(C[C@H]2CNC(=S)N2CC2CCCN2C[C@H](Cc2ccccc2)N2C[C@H](Cc3ccc(O)cc3)N(CC3CCCCC3)C2=S)cc1 (stereo partly specified) | . | -1 | 9 | . | .
Cc1ccc(S(=O)(=O)CCC(=O)O)cc1C | 0 | -5 | 2 | -2 | 36*
COc1ccccc1NC(=O)Nc1nc(C(N)C2CCCCC2)cs1 (stereo unspecified) | . | -20 | 2 | . | .
CC(Sc1n[nH]c(-c2cccs2)n1)C(=O)Nc1ccc(C(N)=O)cc1 (stereo unspecified) | 0 | -1 | 0 | -5 | 18
Cc1cc(C)cc(NC(=O)C2CCN(S(=O)(=O)c3ccc4[nH]c(=O)ccc4c3)CC2)c1 | 0 | -9 | 2 | -16 | 31*
CCN(CC)CCN1C(=O)C(=O)/C(=C(/O)c2ccc(Cl)cc2)C1c1ccncc1 (stereo unspecified) | 0 | -6 | 2 | 2 | 40*
CN(CCC(=O)Nc1ccc(Cl)cc1)Cc1ccccc1 | -1 | -28 | -10 | -26 | 45*
COc1cccc(-c2nnc3sc(CN4CCCCC4)cn23)c1 | . | . | . | 5 | .
COC(=O)C1=CN(CC2CCCO2)C=C(C(=O)OC)C1c1ccccc1C(F)(F)F (stereo unspecified) | 0 | 12 | -1 | 6 | 43*
CCCNC(=O)CCCN1C(=O)CCn2nc(-c3cccn3C)cc21 | -1 | . | . | 15 | .
N#Cc1cccc(Oc2ccc(S(=O)(=O)N3CCCC3)cn2)c1 | -1 | 1 | -2 | -11 | 35*
OC1(c2cccc(F)c2)CCN(Cc2ccncc2)CC1 | 0 | -41 | -3 | -22 | 56*
